Source: PubChem (National Center for Advancing Translational Sciences (NCATS))
Rows were chosen to be rich in hits. Some 0.95% of all compounds tested hit in one or more screens of this group.
Tb PYK inh: T. brucei pyruvate kinase inhibition | AID 624173 | TbPYK enzyme, Kinase-Glo Plus ATP luminescence, 45 min | Potency, µM (series often up to 76.8 µM), for the others: at the top dose activity, negative = inhibition, most hits filed as inhibitors | 410,000 compounds, 0.12% hits; also: nearly all actives have a fitted effect of over 50% in size
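Activity of T. brucei pyruvate kinase was followed by Kinase-Glo Plus luminescence after the enzyme reacted 45 min at room temperature with 130 uM ADP (final) and substrate. Test compounds were added before ADP at multiple concentrations.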
FBPA Giardia inh: Giardia lamblia aldolase inhibition. purified Giardia FBPA. 290,000 compounds, 0.71% hits. Potency, µM (titrated, usually from 59.6 µM), for the others: at the highest dose activity, negative = inhibition, hits mostly inhibitors. AID 2451. A8B2U2; also: nearly all actives have a fitted effect of over 55% in size
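40 nM FBPA preincubated 10 min at RT with compound (up to 57.5 uM final), then substrate plus GAPDH/TPI/NAD/arsenate coupling and diaphorase/resazurin added. Fluorescence read after 20 min at RT, 525/598 nm.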
RE007 growth inh: less growth of the S. pombe RE007 Vpr strain; S. pombe RE007 Vpr strain, BacTiter-Glo ATP luminescence, 24 h; Potency, µM (doses to about 92.2 µM), inactives show top-dose activity change, negative = less growth, usual class: inhibitors; 360,000 compounds, 0.21% hits; active = well fitted falling curve with a large enough effect; inconclusive = small, poorly fitted or top-dose-only effect; inactive = no such curve, though single readings can be large or run the other way; also: nearly all actives have a fitted effect of over 50% in size
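Fission yeast RE007 carrying one integrated HIV-1 vpr copy, seeded at OD 0.01 in PMG+AL medium with 23 nL pinned compound. Grown 24 h at 30 degrees; viability read by BacTiter-Glo luminescence after 5 min.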
LmPK inhibitor: blocks Leishmania mexicana pyruvate kinase activity. Q27686. purified LmPK, Kinase-Glo ATP luminescence, 1 h. Potency, µM (titrated, usually from 57.5 µM), inactives show top-dose activity change, negative = inhibition, usual class: inhibitors. 290,000 compounds, 0.37% hits
Target sequence (Q27686 whole entry, looked up): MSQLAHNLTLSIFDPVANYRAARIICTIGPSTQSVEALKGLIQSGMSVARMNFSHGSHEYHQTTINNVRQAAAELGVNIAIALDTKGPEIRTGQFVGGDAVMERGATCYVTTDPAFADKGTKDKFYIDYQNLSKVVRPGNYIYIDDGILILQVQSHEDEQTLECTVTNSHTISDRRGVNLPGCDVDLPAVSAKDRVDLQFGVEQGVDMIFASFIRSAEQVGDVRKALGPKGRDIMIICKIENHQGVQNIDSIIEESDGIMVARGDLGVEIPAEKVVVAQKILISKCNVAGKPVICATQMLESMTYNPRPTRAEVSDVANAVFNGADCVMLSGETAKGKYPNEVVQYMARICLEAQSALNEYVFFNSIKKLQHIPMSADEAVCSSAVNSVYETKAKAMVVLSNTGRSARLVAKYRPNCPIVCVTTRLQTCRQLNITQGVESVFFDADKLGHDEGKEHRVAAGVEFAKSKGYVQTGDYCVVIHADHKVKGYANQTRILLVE
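In 50 mM imidazole pH 7.2 with 7 mM MgCl2, LmPK (0.1 nM) turned over PEP (0.5 mM) and ADP (0.1 mM) for 1 h at room temperature. Luciferase read-out of ATP.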
Starred values were filed as active, the others as inactive; u = inconclusive; x = no result given; [ ] = dose if it differs, or a comment. Unless noted, calls follow the shape of the dose curve; as a rule, active = well fitted curve in the direction sought with a large enough effect; inconclusive = small, poorly fitted or top-dose-only effect, or another doubt; inactive = no such curve, though single readings can be large; an effect the other way counts as inactive or inconclusive. % is scaled to controls: 0 for no effect and ±100 for the full control effect; potency is read from the fitted curve at half-maximal effect.

SMILES	Tb PYK inh	FBPA Giardia inh	RE007 growth inh	LmPK inhibitor
O=C1CC(=O)N(CCNc2ncc(C(F)(F)F)cc2Cl)C(=O)N1	-5%	12%	0%	-1%
Cc1nnc(SC2CC(=O)N(c3ccccc3)C2=O)s1 (stereo unspecified)	-6%	-6%	40µM*	5%
Cc1cc(S(=O)(=O)C(CNC(=O)c2ccc(OC(C)C)cc2)c2cccs2)ccc1F (stereo unspecified)	4%	x	x	x
Cc1cccc(-c2nc3scc(CCNS(=O)(=O)c4ccc(F)c(C(F)(F)F)c4)n3n2)c1	-5%	x	x	x
O=C(CCN1CCc2ccccc2CC1)c1ccc2c(c1)OCCO2	u	2%	7.1µM*	-6%
CCCN1CCN(CC(=O)Nc2nc3ccccc3s2)CC1	-2%	u	2%	3%
CCc1cc(-c2n[nH]c(=S)n2CC)cs1	10µM*	8%	42%	-22%
Cn1c(N=Nc2ccc(N3CCOCC3)cc2)[n+](C)c2ccccc21	u	-22%	18µM*	11µM*
O=c1[nH]nc(-c2ccc(F)cc2)cc1-c1ccccc1	-7%	7%	3%	1%
Cc1cc(C)c(NC(=O)c2c[nH]c(=S)n2-c2ccc(F)cc2)c(C)c1	7.9µM*	1%	19%	u
C=CCCn1c(Cl)c(C#N)sc1=O	x	-6%	x	x
S=c1[nH]nc([C@@H]2C[C@H]2c2ccccc2)n1-c1ccccc1Cl	5µM*	-1%	29%	13µM*
CCN1/C(=C/C=C/c2oc3ccc4ccccc4c3[n+]2CC)Oc2ccc3ccccc3c21	-14%	-4%	13µM*	-17%
Fc1ccccc1Nc1nc2ccccc2o1	u	3%	u	16µM*
NCCC[C@@H](CC(=O)N[C@@H]1CCNC[C@H]1C(=O)N[C@H](CC(=O)N[C@@H](CCC(=O)O)CC(=O)O)Cc1c[nH]c2ccccc12)NC(=O)C[C@H](CO)NC(=O)[C@@H]1CCCC[C@H]1N	x	-19%	x	x
N#C/C(=C/c1cc[nH]c1)C(N)=S	-3%	-14%	1%	-7%
O=C1C(=O)c2ccc(-c3ccccc3)cc2-c2ccccc21	4%	0.28µM*	u	9%
Cc1c2c(c(O)c3c(O)cccc13)C(=O)O[C@H]2C1C(N(C)C)C(O)=C(C(N)=O)C(=O)[C@H]1O (stereo partly specified)	x	10µM*	x	x
Nn1c(-c2ccco2)n[nH]c1=S	-22%	u	-3%	4%
Cc1ccccc1-c1cc2c(nn1)-c1ccccc1C2=O	-20%	u	-19%	5µM*
FC(F)(F)Oc1ccc(Nc2nc3ccccc3o2)cc1	-9%	-8%	-24%	1%
O=C1OC(OC(=O)c2cccnc2Nc2cccc(C(F)(F)F)c2)c2ccccc21 (stereo unspecified)	-3%	-7%	x	x
COc1ccccc1C1CC(=O)Oc2cc3c(cc21)OCO3 (stereo unspecified)	x	40µM*	x	x
CN1CCN(c2cc(N3CCN(C(=O)c4ccco4)CC3)c3c4c(onc24)-c2ccccc2C3=O)CC1	-6%	-27%	-15%	-8%
O=C1C(=O)c2c(C(=O)c3ccccc3)coc2-c2ccccc21	-4%	3.2µM*	11µM*	2%
SMILES	Tb PYK inh	FBPA Giardia inh	RE007 growth inh	LmPK inhibitor
CC(=O)c1cc2c(=O)c3cc(C)ccc3oc2nc1C	-16%	-2%	-14%	14µM*
Cc1ccc(C(=O)Nc2ccc3c(c2)OCCO3)cc1	-10%	-2%	79%	-20%
COc1ccc(-n2c(-c3ccco3)n[nH]c2=S)cc1	u	2%	-12%	u
Cc1ccc(-n2c(-c3cccc(C)c3)n[nH]c2=S)cc1	2.8µM*	7%	2%	8.9µM*
Cc1ccc(NC2=CC(=O)C(=O)c3ccccc32)cc1	0%	5.6µM*	u	-17%
CN(C)[C@@H]1C(=O)C(C(N)=O)=C(O)[C@@]2(O)C(=O)C3=C(O)c4c(O)cccc4[C@@](C)(O)[C@H]3[C@H](O)[C@@H]12	-15%	4.5µM*	9%[18.4 µM]	-1%
CN1CC[C@@]2(C)c3cc(O)ccc3N(C)C12 (stereo partly specified)	x	2.8µM*	x	x
Cc1[nH]c2ccccc2c1SCc1n[nH]c(=S)n1C	u	-11%	21%	7.9µM*
Cc1n[nH]c(=S)n(/N=C/c2cccc([N+](=O)[O-])c2)c1=O	-17%	u	11%	2%
O=C(O)c1ccccc1SSc1ccccc1C(=O)O	-22%	-5%	-5%	17%
COc1cccc(OC)c1C(=O)NC(C)CCc1ccccc1 (stereo unspecified)	-4%	0%	-3%	-3%
Cc1ccc(C(=O)Nc2ccc3c(c2)OCO3)cc1	-17%	u	-13%	22µM*
Cc1ccn2cc(-c3cc4ccccc4oc3=O)nc2c1	-18%	-1%	-11%	14µM*
Cc1ccnc2nc(C(=O)Nc3ccc4c(c3)OCO4)nn12	-21%	-5%	-10%	16µM*
Cc1ccc(-c2n[nH]c(=S)n2-c2ccccc2)cc1	u	11%	18%	u
O=C(O)c1ccc2c(c1)C(=O)/C(=C/c1ccccc1)C2=O	35µM*	-27%	3%	0%
COc1ccc(C(=O)/C=C/Nc2cccc(O)c2)cc1	x	-10%	-11%[3.69 µM]	25µM*
Cc1occc1C(=O)N/N=C/c1ccc(N(C)C)cc1	u	-1%	u	10µM*
O=C(O)CCn1cc(C=C2C(=O)NC(=S)NC2=O)c(-c2cc3ccccc3oc2=O)n1	14µM*	u	-8%	6%
CCCCNCc1cc(Br)c(OCC(=O)N2CCOCC2)c(OC)c1	-28%	-3%	4%	1%
Cc1c(C(=O)Oc2cccc3cccnc23)oc2ccccc12	4%	u	40µM*	1%
S=c1[nH]nc(CCc2ccccc2)n1Cc1ccccc1	4µM*	u	0%	8.9µM*
Cn1cc(Cl)c(-c2n[nH]c(=S)n2C2CCCCC2)n1	7.1µM*	-5%	22%	20µM*
CN1CCN(Cc2c(O)ccc3cc(Br)ccc23)CC1	-6%	-17%	u	1%
CC(=O)Oc1ccc(C(=O)O)cc1OC(C)=O	-12%	7%	-6%	1%
SMILES	Tb PYK inh	FBPA Giardia inh	RE007 growth inh	LmPK inhibitor
CCc1nc2ccccc2c(C(=O)Oc2cccc3cccnc23)c1C	-5%	10%	12%	6%
COC(=O)C1=C(C)N(Cc2ccccc2)C2=C(C(C)=O)C[C@@](O)(C(=O)OC)C(=O)N2C1c1ccccc1 (stereo partly specified)	x	2%[12.9 µM]	x	x
Cc1oc(=O)c(NC(=O)c2ccc(Cl)cc2)cc1C(=O)c1ccccc1	u	-27%	28µM*	-1%
COCCNC(=O)c1ccc(-n2c(-c3ccccc3)cc3c2CCCCC3)cc1	7%	x	x	x
CCC(=O)O[C@@](Cc1ccccc1)(c1ccccc1)[C@H](C)CN(C)C	-2%[157 µM]	x	x	x
CC12CCC=CC1C(c1ccc(/C=C/c3ccccc3)cc1F)N(Cc1ccccc1)C2=O (stereo unspecified)	x	-2%	x	x
CC(C)c1ccc(NCCC(=O)c2cccs2)cc1	0%	-5%	32µM*	-2%
Cc1ccc(-c2n[nH]c(=S)n2/N=C/c2cccn2C)cc1	5µM*	x	4%	7.9µM*
COc1ccc2ccccc2c1-c1c(OC)ccc2ccccc12	x	2%	x	x
CCc1ccc(NC(=O)c2ccc(F)c(S(=O)(=O)NCCc3ccc(OC)c(OC)c3)c2)cc1	8%	x	x	x
